Measurements as given in the supplement of paper PMC10681739.

What was measured:
[1] = molecular target: T1, ETS1 (UniProt P14921); assay: ETS1 binding intensity (PBM fluorescence), ETS1 alone (arbitrary fluorescence units); higher = stronger binding; details: ETS1 concentration 1 nM; RUNX1 concentration 0 nM
T1 sequence: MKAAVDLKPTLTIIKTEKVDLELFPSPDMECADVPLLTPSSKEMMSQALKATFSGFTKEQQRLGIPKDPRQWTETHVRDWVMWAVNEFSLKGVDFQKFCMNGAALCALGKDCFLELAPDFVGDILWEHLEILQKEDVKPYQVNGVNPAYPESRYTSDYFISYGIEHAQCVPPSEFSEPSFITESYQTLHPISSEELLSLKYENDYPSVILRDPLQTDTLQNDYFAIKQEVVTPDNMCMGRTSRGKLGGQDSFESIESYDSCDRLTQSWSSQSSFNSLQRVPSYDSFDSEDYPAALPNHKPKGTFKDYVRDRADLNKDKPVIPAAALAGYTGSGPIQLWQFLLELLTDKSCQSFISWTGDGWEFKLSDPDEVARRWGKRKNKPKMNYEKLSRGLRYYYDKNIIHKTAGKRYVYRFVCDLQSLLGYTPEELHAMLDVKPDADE

[2] = molecular target: T1, ETS1; assay: ETS1 binding intensity (PBM fluorescence) in presence of RUNX1, normalised to ETS1-only experiment (arbitrary fluorescence units); higher = stronger binding; details: ETS1 concentration 1 nM; RUNX1 concentration 25 nM

Sequence	ETS1 binding intensity [1]	ETS1 binding intensity [2]
TACCACTGAAAGGATGTGCGGGTAGAAATGAGCAAT	830	938
GTATTTATTTCCTCTTCGAAGAAATGCGGGGGTGCC	473	438
ACAGCATTTCCTGGTGGCCAGATATCTGAGGTTTCA	426	539
TGAGAAGGCAGGATAAGTGACCACATATTTATGCCA	435	874
TAGCAGGAAGCCGATTCGCCCTATATGCAACCACTT	549	570
GCTTCGTTTCCCGCCGGGGCTCACCGCGCCCCCCTA	621	615
AGGAGTGACGAGGCGGACGTGCGGGGGCGGGGGTGT	461	458
GAGAGCTGAGCGGAAGCTCAGCTGTGGGGCTGGTTG	1740	1990
GCCCCTCTTCCTGACTCACACAACCGCCTCTAGTCT	457	330
CCGAAGAGGAAGCTCCACAGGACCTCCGCGGTCAGC	397	1000
GAATCACCATTTCCTCACTCCCACACAACCATGTTG	485	417
GCACAGGAAAAGCTGCTTTCCGCGTGGTAAATTCAA	484	446
GGTTGCCCCCTTCCTCTCTGTGGCACACACAGACCT	474	345
TTCTTAGCAGAGGAAGCTGTTTGCGGGGAAAAAGGG	1120	2200
TGTTTGTTTCCGAAGATTAGCCAGCCTGCGGTAGAG	437	605
GGGCCCCCGGAAAGAGCTTTGACCGCTCGAGCCTGC	456	489
CAGCCCTCTTCCTGCCTGTCTGTGGCTGGTGAGGTT	597	431
TGGGGTGGGGTGGGAAGTGCCAGCGGTCTGGGTGTC	537	486
